# Screens from PubChem BioAssay.
# CYP2C9 activ: increases human cytochrome P450 2C9 activity | P11712 | recombinant CYP2C9, luciferin-H conversion, luminescence; hits give high values; factor 1 = untreated enzyme, 0 = blocked | activation factor at 5 µM | 96,000 compounds, 1.4% hits;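 active = activation factor of 2 or more for CYP2C9 at a 5 µM dose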;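 note: 0 = sulfaphenazole-blocked wells and 1 = vehicle-only wells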
# CYP2C19 act: activators of human cytochrome P450 2C19; activation factor at 5 µM; recombinant CYP2C19, luciferin-H EGE luminescence; hits give high values; 0 = fully inhibited enzyme, 1 = untreated enzyme; AID 1025; P33261; 96,000 tested, under 10 active;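 active = activation factor of at least 2 at 5 µM in the primary screen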;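 note: 0 = wells with 2.5 mM tranylcypromine and 1 = vehicle-only wells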
# CYP2C9 inhib: inhibitors of human CYP2C9; P11712; CYP2C9 Supersomes, luciferin-H conversion, luminescence; inhibition, % at 5 µM; 96,000 compounds, 20% hits; AID 777;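 active = blocking of liver enzyme CYP2C9 beyond about 50% at 5 µM, limit read from the data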
# sEH inh: blocks human soluble epoxide hydrolase activity | recombinant human sEH enzymatic activity assay | inhibition, % at 2 µM | P34913 | 91,000 compounds, 0.34% hits; in the data active = inhibition above about 80%
# Target sequence (P34913 whole entry, looked up): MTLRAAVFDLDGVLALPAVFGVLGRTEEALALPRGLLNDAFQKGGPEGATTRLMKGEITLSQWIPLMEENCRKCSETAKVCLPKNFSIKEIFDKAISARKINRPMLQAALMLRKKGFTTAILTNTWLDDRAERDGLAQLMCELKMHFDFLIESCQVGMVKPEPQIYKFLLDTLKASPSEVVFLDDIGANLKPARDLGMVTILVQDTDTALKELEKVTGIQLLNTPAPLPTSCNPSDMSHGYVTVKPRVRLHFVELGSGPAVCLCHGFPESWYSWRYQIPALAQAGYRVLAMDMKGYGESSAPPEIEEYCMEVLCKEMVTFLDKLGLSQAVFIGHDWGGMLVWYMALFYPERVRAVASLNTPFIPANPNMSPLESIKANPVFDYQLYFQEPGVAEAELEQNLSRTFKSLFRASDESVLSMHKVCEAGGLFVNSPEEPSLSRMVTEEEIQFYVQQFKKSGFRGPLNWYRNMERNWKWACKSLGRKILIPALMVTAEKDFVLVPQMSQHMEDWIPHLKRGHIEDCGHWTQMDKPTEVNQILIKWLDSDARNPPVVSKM
# CYP2C19 inhib: blocks human cytochrome P450 2C19. CYP2C19 Supersomes, luciferin-H EGE luminescence, 30 min. 96,000 compounds, 21% hits. inhibition, % at 5 µM. P33261. AID 778;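 active = CYP2C19 inhibition above a set limit at 5 µM in the primary screen, cut at about 50% in these data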;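 note: plate controls were negative control wells for no effect and 2.5 mM tranylcypromine positive control for full effect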
# sEH activator: activators of human soluble epoxide hydrolase | purified human sEH enzymatic activity, activator screen | activation, % at 2 µM | 91,000 compounds, 0.04% hits | P34913; in the data active = activation above about 37%
# The depositor's hits bear a star; · = not tested or not shown; ! = not active in a repeat. Hits are enriched below; roughly 27% of the tested compounds scored in any of these assays.
SMILES,CYP2C9 activ,CYP2C19 act,CYP2C9 inhib,sEH inh,CYP2C19 inhib,sEH activator
O=C(NCc1ccco1)c1cnn2c1NC(c1ccc(Br)cc1)CC2C(F)(F)F (stereo not drawn),0.1,0.3,87*,-10,66*,9
O=C(c1ccccc1)n1nnc2ccccc21,1.3,1.2,-26,6,-18,-4
C[N+]1=C2CCCCCN2C(O)(c2ccccc2)C1 (stereo not drawn),1.1,1.2,-8,·,-16,·
Cc1cc(C)n(-c2nc3ccccc3c(=O)n2OCC(=O)Nc2c(C)cccc2C)n1,0.5,0.9,52*,-19,11,18
Cc1cc(C(=O)CSc2nc3ccccc3n2CCC#N)c(C)n1Cc1cccs1,0.7,0.4,30,4,61*,-2
COc1ccc(-c2[nH]ncc2Oc2ccccc2OC)c(O)c1,0.3,0.1,75*,5,94*,-5
CC(=O)Nc1ccc(Oc2ncccn2)c(Cl)c1,1,0.9,-4,5,11,-6
CCSc1nnc(NC(=O)COc2cccc3ccccc23)s1,0.4,0.8,57*,-4,22,6
CCOC(=O)Cn1c(=O)c2c(nc(Br)n2Cc2ccccc2Cl)n(C)c1=O,·,·,·,12,·,-11
O=C(NC1CCCCC1)N1CCCCCCC1,1,0.9,-1,3,10,-6
Clc1cccc(CSc2nnc(-c3c[nH]c4ccccc34)o2)c1,0.7,1,27,17,-2,-16
COc1cccc(OC)c1-c1nnc(-c2cn(C)c3ccccc23)o1,0.8,0.8,19,-4,21,4
COc1cc(C(=O)Oc2ccccc2/C=N/NC(=O)c2ccc(Cl)cc2Cl)cc(OC)c1OC,0,0.6,97*,4,43,-6
CC(=O)c1c(C(C)=O)c(C)n(-c2ccc(C)c(NC(=O)c3ccccc3Cl)c2)c1C,0.6,0.9,43,2,13,1
COc1cc(-c2nnc(SCc3ccccc3Cl)o2)cc(OC)c1OC,0.7,0.6,30,-19,45,18
COc1ccc(-c2cc3nc(C4CCN(C(=O)OC(C)(C)C)CC4)c(C(=O)O)cn3n2)cc1,0.2,1.1,75*,9,-5,-10
Cn1c(/C=C/N2CCOCC2)c(C(=O)c2ccc(Br)cc2)c(=O)n(C)c1=O,1.2,0.8,-24,1,17,-6
O=C(c1cnc2n(c1=O)CCS2)N(C1CCCCC1)C1CCCCC1,0.9,1,11,-5,1,4
N/C(COc1ccc(F)cc1)=N\NC(=O)c1cccnc1Oc1ccccc1,1,1,1,2,3,0
CCCCC(=O)Nc1sc2c(c1C(N)=O)CCC2,0.2,0.5,77*,20,47,-21
CC(C)Cn1c(-c2nn(C)cc2Cl)n[nH]c1=S,1,0.4,0,1,57*,2
COc1cccc(NC(=O)CSc2nnc(-c3cc(-c4ccccn4)nc4ccccc34)o2)c1,0.8,0.9,18,-6,7,4
CC1CCc2nn(CC(=O)Nc3ccc(F)cc3F)cc2C1 (stereo not drawn),0.6,0.9,42,1,15,-1
O=C(O)CNC(=O)c1ccc2c(c1)OCCO2,0.9,1,5,-6,3,4
Cc1ccc(NC(=O)CCSc2nc(C)cc(C)n2)cc1,0.7,0.6,32,11,43,-9
SMILES,CYP2C9 activ,CYP2C19 act,CYP2C9 inhib,sEH inh,CYP2C19 inhib,sEH activator
CN1CC(c2ccccn2)C2(SC(=S)N(Cc3ccccc3)C2=O)C12C(=O)Nc1ccccc12 (stereo not drawn),0.7,0.6,34,1,41,-2
Cc1ccc(Cl)cc1N1CCN(Cc2nnnn2Cc2ccco2)CC1,0.1,0.2,93*,-2,77*,2
COCCNC(=O)c1c[nH]n2c(=O)cc(C3CCN(C(=O)OC(C)(C)C)CC3)nc12,0.4,0.9,62*,4,9,-2
O=C(COC(=O)Cc1cn2ccsc2n1)NCc1ccc2c(c1)OCO2,0.8,0.9,25,4,5,-6
Cc1ccc(-n2c(CCc3ccccc3)nnc2SCC(=O)NCc2ccccc2)cc1C,0.5,0.3,48,-24,67*,24
Cc1cccc(C(=O)N2CCN(c3ccc(C(F)(F)F)cn3)CC2)c1C,0.6,0.3,39,-12,74*,11
Fc1ccc(CSc2nc3ncccc3[nH]2)cc1,0.5,0.2,51*,-3,82*,3
O=C(NCc1ccc2c(c1)OCO2)c1ccc(N2C(=O)C3CCCCC3C2=O)cc1 (stereo not drawn),0.8,0.8,24,24,15,-21
Cc1cc(C)n2nc(/C(C#N)=C/c3ccccc3)c(C#N)c2n1,0.8,0.9,18,15,5,-17
COc1cccc(CNCc2ccccn2)c1OC,0.8,0.3,20,-4,74*,2
CNS(=O)(=O)c1cccc(C(=O)Nc2cccc(Cl)c2)c1,0.4,0.3,62*,15,70*,-14
O=C(O)CCCNS(=O)(=O)c1cccc2nsnc12,1,1.1,1,-3,-6,2
COc1ccc(Cl)cc1NC(=O)N1CCN(CCc2ccccc2)CC1,2.3*,0.3,-130,-12,73*,15
COc1ccc2nc(C)cc(SCC(=O)O)c2c1,0.6,0.5,38,-12,50*!,12
CCNC(=S)NC1CC2CCC(C1)N2Cc1ccccc1 (stereo not drawn),0.9,0.5,9,3,52*,-1
O=C(Nc1cnn(Cc2ccc(Cl)cc2Cl)c1)c1cc(-c2cccs2)on1,1,1,1,·,3,·
COc1ccccc1-c1nnc(NC(C)=O)s1,2.1*,1.1,-110,-1,-7,0
Clc1ccccc1/C=N/c1cc(-c2ccccc2)nn1-c1ccccc1,1,1.1,-4,-17,-8,16
Cc1cc(C)c2c(n1)sc1c(=O)[nH]c(SCc3ccccc3)nc12,0.4,0.9,64*,-3,6,6
Cc1ccccc1OCc1nc2ccccc2c(=O)n1NC(=O)c1ccco1,·,·,·,-14,·,18
COc1ccc(C(=O)/C=C/c2cccs2)c(OC(=O)c2cccc([N+](=O)[O-])c2)c1,0.5,0.9,50*,3,6,0
CCn1c(C)c(CCC(=O)O)c(=O)n2nc(-c3ccccc3OC)cc12,0.7,0.9,31,-6,9,6
COc1cccc(C(=O)NC(Cc2ccccc2)c2ccc3c(c2)OCCCO3)c1 (stereo not drawn),0.2,0.5,75*,5,46,-6
CC1CCCN(C(=O)Cc2ccc(F)cc2)C1 (stereo not drawn),0.7,0.3,33,-2,73*,6
Cc1cc(NC(=O)CSc2ccc3nnc(-c4ccc(F)cc4)n3n2)no1,0.7,1,33,-3,-1,3
COC(=O)c1ccc2c(=O)n(CCN3CCOCC3)c(=S)[nH]c2c1,1,0.9,-4,-11,12,8
CN1C(=S)SC(C)(C)C1(C)NO (stereo not drawn),1.1,0.9,-12,5,6,-2
Cc1ccc(C)c(Cn2nnc3c(=O)[nH]c(C4CCCN(C(=O)C5CCC5)C4)nc32)c1 (stereo not drawn),0.6,0.7,43,-5,28,6
